The source of these data is PubChem BioAssay (NCI).

Structures are written as SMILES. This is part of a sample that, as a whole, favours compounds with a hit. Of some 83,000 tested, about 20% had one in any assay.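 The endpoint reported here, percent growth, reads 100 for growth as untreated, 0 for no net growth and -100 for all cells dead.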 Calls of active or inactive are those of the source.

The subject of this test is HT29 colon. The experiment in a line: NCI-60 one-dose screen, 48 h (100 = growth as untreated, 0 = no growth, -100 = all killed). The note with it: 10 µM unless noted. As for the experimental part:
Growth inhibition of the HT29 human tumor cell line is measured as a screen for anti-cancer activity. Cells are grown in 96 well plates and exposed to the test compound for 48 hours. Compounds are tested at a single concentration, which is 10^-5 M for most compounds. The reported endpoint is percent growth (GI% or GIPRCNT), where numbers from 0 - 100% represent growth inhibition, and numbers from -100% - 0 represent cell death. For example, a value of 40 represents 60% growth inhibition. A value of 0 means no net growth occurred over the course of the experiment. A value of -40 indicates 40% of cells at the beginning of the experiment died by the end of the experiment. A value of -100 means all cells are dead at the end of the experiment.
NCI-60 Human Tumor Cell Lines Screen was performed using the standard one-dose NCI protocol, which is described in more detail at https://dtp.cancer.gov/discovery_development/nci-60/default.htm.
Compounds with GIPRCNT values below 10 were considered active. Activity score was based on GIPRCNT using the following formula: […]
Score is 0 for GIPRCNT values of 100 or above, 50 for GIPRCNT values of 0, and 100 for GIPRCNT values of -100.
Take `Cc1nc2sc(C(=O)Nc3ccccc3)c(N)c2cc1C(=O)c1ccc(C(F)(F)F)cc1`: the growth is 103% (inactive).
In the case of `CC(C)(C)OC(=O)N1C/C(=C\c2ccoc2)C(=O)/C(=C/c2ccoc2)C1`, the growth was 98% (inactive).
Next, `N/C(=N\N=C\c1cc2ccccc2[nH]1)N/N=C/c1cc2ccccc2[nH]1`: 95.7% (inactive).
Turning to `CCOC(=O)N1CCN(CCCCl)CC1`, the growth was 107% (inactive).
For `Cn1c(=O)c2[nH]c(CCCc3nc4c([nH]3)c(=O)n(C)c(=O)n4C)nc2n(C)c1=O` the value was 109% (inactive).
Next, `O=C(NCCN1CCOCC1)OCc1nc2nc(Cl)nc(N3CCOCC3)c2[nH]1`: 122% (inactive); `COc1ccc2c(/C=C3/C(=O)NC(=S)NC3C)cc(=O)oc2c1` (stereo not given): 88.8% (inactive); `N#Cc1c(Nc2ccccc2)nn2cc(-c3nc4ccccc4s3)c(N)nc12`: 81.8% (inactive).
Next, `COc1ccc(Cc2nc3cc(OC)c(OC)cc3c(=O)[nH]2)cc1`: 62.9% (inactive); `COc1nc(N)nc(-n2c(-c3ccc(C)cc3)nc3ccccc32)c1NCc1ccc(C)cc1`: 94.7% (inactive); `COc1cc2nc(-c3ccc(C(F)(F)F)cc3)cc(OCCCN3CCC(O)CC3)c2cc1OC`: 9.01% (active).
As to `NC(=O)C1(N2CCCCC2)CCN(CCCC(=O)c2ccc(F)cc2)CC1`, the growth is 5.09% (active).
For `COc1ccc(-c2cnc(N)nc2-c2ccc(OC)cc2O)cc1` the value was 85.6% (inactive); for `Fc1ccccc1CSc1ncnc2nc[nH]c12`, 107% (inactive).
Next, `O=C(Nc1ccc2ncnc(Nc3ccc(Oc4cccc(F)c4)c(Cl)c3)c2c1)c1ccc(CN2CCOCC2)cc1`: 20.9% (inactive).
For `CCNC(=O)c1[nH]cc(-c2ccc(OC)cc2)c1-c1cc(OC)c(OC)c(OC)c1` the value was 14.7% (inactive); for `CCN1C(=O)/C(=c2\sc3n(c2=O)NC2C(N=3)N(CC)C(=O)N2CC)c2ccccc21` (stereo not given), 12.9% (inactive); for `COc1ccc(/C=C2\COc3ccc(-c4ccccc4)cc3C2=O)cc1O`, 25.8% (inactive).
For the compound `C=C(C)[C@@H]1CC[C@]2(C=O)CC[C@]3(C)[C@H](CC[C@@H]4[C@@]5(C)CCCNC(C)(C)[C@@H]5CC[C@]43C)[C@@H]12`, the growth was 14% (inactive).
Take `CC(O)/C=C/C=C/C(O)CC/C=C/C(=O)NCC(C)(C)O` (stereo not given): the growth was 102% (inactive).
Next, `C(=C\c1n(Cc2ccc3ccccc3c2)c(-c2ccccc2)c(-c2ccccc2)[n+]1Cc1ccc2ccccc2c1)/c1ccccc1`: -63.5% (active); `COc1cc(NCCN(CC(C)C)C2CCCC2)c2ncccc2c1`: 71.8% (inactive); `COc1cc(/C=C/C(=O)c2c(C)oc3nc[nH]c(=O)c23)ccc1O`: 108% (inactive).
Take `CCOC(=O)c1ccc(Nc2ccnc(SCC(=O)c3ccc(C#N)cc3)n2)cc1`: the growth is 76.2% (inactive).
For `O=S(=O)(NCCCNc1nccc(-c2c(-c3cccc(O)c3)nc3occn23)n1)c1ccc(Br)cc1` the value was 38.9% (inactive).
For `COc1ccc(Cl)cc1NC(=O)c1c(NC(=O)C(F)(F)C(F)(F)F)sc2c1CCCCC2` the value was 3.87% (active); for `CCN1C(=O)N(CC)C2NC(SC)=NC21` (stereo not given), 108% (inactive); for `Cc1ccccc1CNc1ccc(N2CCOCC2)cc1`, 105% (inactive).
In the case of `c1ccc(-c2nn(-c3ccccc3)[n+](-c3ccccc3-c3ccccc3)n2)cc1`, the growth was 5.29% (active).
With `CC(C)Sc1nc(NN)c(C#N)c(-c2ccccc2)n1`, the growth was 111% (inactive).
Next, `COC(=O)Nc1ccc(NC(=O)OC)cc1`: 98.4% (inactive); `CC(=O)OCCCCCNc1ccccc1`: 99.2% (inactive); `C#CCNC(=O)[C@H](Cc1ccccc1)NC(=O)[C@]12CC[C@@H](C(=C)C)[C@@H]1[C@H]1CC[C@@H]3[C@@]4(C)Cc5c([nH]c6ccccc56)C(C)(C)[C@@H]4CC[C@@]3(C)[C@]1(C)CC2`: 88.8% (inactive).
Next, `CCNC(=S)NNC(=O)c1cc2ccc1CCc1ccc(cc1)CC2`: 104% (inactive); `O=S(=O)(NCCCNc1nccc(-c2c(-c3ccc(F)c(O)c3)nc3sccn23)n1)c1ccc(F)cc1`: 9.5% (active).
For `COc1cc(-c2cc(=O)oc3cc(O)ccc23)c(OC)c2c1OCO2` the value was 102% (inactive).
For the compound `FCc1nc2nc(Cl)c(Cl)nc2[nH]1`, the growth was 99.4% (inactive).
For `CC(C)NC(=O)N1C(=O)CCC1NNC(=O)c1ccc([N+](=O)[O-])cc1` (stereo not given) the value was 106% (inactive); for `O=C(Cc1ccc(/C=C/C(=O)c2ncc[nH]2)cc1)Nc1ccc(C(F)(F)F)cc1`, -32.5% (active).
As for `CN1C(=O)N(C)[C@H]2NC(NN)=N[C@H]21`, the growth is 105% (inactive).
